Results published in PubChem BioAssay AID1942 (Johns Hopkins Ion Channel Center, 2009).
Hit rate of the full screen: of about 2,400 compounds, about 580 (24%) were called active. The list is a sample of the results. Unmarked numbers belong to inactive results.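 Rule for the calls: active = activity change at or above the mean plus 3 SD of buffer wells without dofetilide, per plate; inactive = the rest.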

Each molecule was assayed against Potassium voltage-gated channel subfamily KQT member 2 (Rattus norvegicus) (UniProt O88943) (assay: KCNQ2 potentiation in CHO cells – cell-based, FluxOR thallium flux, counter-screen for hERG block protector project, confirmation (AID 1942;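 note: normalized value minus buffer-control mean plus three SD of buffer wells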)). Settings: FluxOR thallium flux fluorescence, at 10 µM, hits give high values.
Sequence of Potassium voltage-gated channel subfamily KQT member 2 (Rattus norvegicus) (O88943 whole entry, looked up): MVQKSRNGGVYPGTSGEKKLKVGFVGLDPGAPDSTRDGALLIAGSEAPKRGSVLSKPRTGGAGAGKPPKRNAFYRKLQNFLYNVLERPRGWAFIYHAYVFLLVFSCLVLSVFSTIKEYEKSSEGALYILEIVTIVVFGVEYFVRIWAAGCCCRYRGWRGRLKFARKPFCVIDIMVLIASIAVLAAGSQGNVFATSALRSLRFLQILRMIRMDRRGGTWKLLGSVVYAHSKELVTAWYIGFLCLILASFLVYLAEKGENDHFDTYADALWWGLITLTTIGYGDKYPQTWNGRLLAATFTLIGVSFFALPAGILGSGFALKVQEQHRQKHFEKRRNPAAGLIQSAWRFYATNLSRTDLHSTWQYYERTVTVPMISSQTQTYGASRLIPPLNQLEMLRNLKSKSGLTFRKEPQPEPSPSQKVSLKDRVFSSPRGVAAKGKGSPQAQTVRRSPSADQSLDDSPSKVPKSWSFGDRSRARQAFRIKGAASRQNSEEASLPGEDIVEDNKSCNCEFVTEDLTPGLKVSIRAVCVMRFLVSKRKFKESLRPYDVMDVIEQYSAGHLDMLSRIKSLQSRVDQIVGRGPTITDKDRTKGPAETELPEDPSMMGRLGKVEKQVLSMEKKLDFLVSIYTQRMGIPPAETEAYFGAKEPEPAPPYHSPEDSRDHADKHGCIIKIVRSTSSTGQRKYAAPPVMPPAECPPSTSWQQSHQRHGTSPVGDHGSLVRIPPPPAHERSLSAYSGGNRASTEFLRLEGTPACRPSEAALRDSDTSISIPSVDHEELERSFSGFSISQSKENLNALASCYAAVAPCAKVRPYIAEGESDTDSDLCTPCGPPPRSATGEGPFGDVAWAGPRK

| SMILES | activity change, less the hit threshold |
| --- | --- |
| O=C1CC(C(=O)N2CCOCC2)C2(CCCCC2)O1 (centres undefined) | -22.9% |
| C=CCn1c(=S)[nH]c2sc3c(c2c1=O)CCCC3 | 46.1% (active) |
| Cc1ccc(N/C=C/C(=O)c2cccs2)cc1 | -18% |
| COc1ccc(NC(=O)N2CCN(c3ccc([N+](=O)[O-])cc3)CC2)cc1OC | -23.2% |
| Cc1c(Cl)c([N+](=O)[O-])nn1CC(=O)NCC(C)C | -16.4% |
| Cc1cc(C)c(-c2c(O)c3c(n(C)c2=O)CC(C)(C)CC3=O)c(C)c1 | -18.3% |
| Cc1cc(C(=O)Nc2cccc3ccccc23)c(C)o1 | -28.1% |
| CCn1cc(C(=O)NCCN(C)C)c(=O)c2cc(F)c(N3CCN(C)CC3)cc21 | -23.9% |
| Cc1[nH]n2c(=O)cc(C(C)(C)C)nc2c1-c1ccccc1 | 14.6% (active) |
| S=c1[nH]cnc2scc(-c3ccc(Cl)cc3)c12 | 18.2% (active) |
| Oc1c(N=NC(=S)Nc2ccccc2F)c2ccccc2n1Cc1cccc(Cl)c1 | -13% |
| CC(C)Sc1nc2ccccc2n2cnnc12 | -12.8% |
| CCC(=O)Nc1ccc(N2CCOCC2)c(S(=O)(=O)Nc2ccc(OC)cc2)c1 | -22.6% |
| O=C(/C=C/c1ccccc1)Nc1ccc(C(=O)N2CCCCC2)cc1 | -11.4% |
| CS(=O)(=O)N1CCC(C(=O)Nc2c(F)cccc2F)CC1 | -11.1% |
| COc1ccccc1-n1cnc2sc(C)c(C)c2c1=O | -17.7% |
| CCOc1ccc(C(=O)N/N=C/c2cc([N+](=O)[O-])cs2)cc1 | -17.4% |
| COC(=O)C1=C(C)N(CC2CCCO2)C(=O)/C1=C\c1ccc(O)cc1 (centres undefined) | -0.1% |
| COc1ccc(C(CC(=O)N2CCOCC2)c2c(O)cc(OC)cc2OC)cc1 (centres undefined) | -14.7% |
| O=C(COc1ccc([N+](=O)[O-])cc1)Nc1cccnc1 | -27.2% |
| O=C(O)Cc1ccc(NC(=O)C2CC=CCC2C(=O)O)cc1 (centres undefined) | -17.7% |
| O=C(NCc1ccco1)c1ccc(OCC2CCCO2)cc1 (centres undefined) | -26.4% |
| CSc1nc2c(c(=O)[nH]1)C(c1ccc(F)cc1)CC(=O)N2 (centres undefined) | -16.4% |
| CC(/C=C1\SC(=S)N(NS(=O)(=O)c2ccccc2)C1=O)=C\c1ccccc1 | 18.1% (active) |
| CCCOc1ccc(C(=O)NNC(=S)NC(=O)c2ccco2)cc1 | -27.6% |

| SMILES | activity change, less the hit threshold |
| --- | --- |
| CCC1Nc2ncnc(N3CCOCC3)c2N(Cc2ccc(C)cc2)C1=O (centres undefined) | -18.9% |
| CC(NC(=O)C1CCN(S(=O)(=O)c2cccc3cccnc23)CC1)c1ccccc1 (centres undefined) | 0.9% (active) |
| Cc1ccc(NC(=O)C2C3CCC(O3)C2C(=O)O)cc1C (centres undefined) | -2.7% |
| O=C(O)c1ccc(S(=O)(=O)/N=C2\C=C(Nc3ccccc3F)C(=O)c3ccccc32)cc1 | 3.9% (active) |
| CNC(=O)NC(=O)C(C)N1CCN(C/C=C/c2ccccc2)CC1 (centres undefined) | -19.2% |
| COC(=O)c1sccc1NS(=O)(=O)c1ccc(F)cc1F | -1.9% |
| CCC1SC2=NC(C)=C(C(=O)OC)C(c3ccc(C(=O)OC)cc3)N2C1=O (centres undefined) | -10.7% |
| N#Cc1ccc(-c2ccc(OCC(=O)Nc3cccnc3)cc2)cc1 | -9.1% |
| CCOc1cccc(/C=N/NC(=O)c2ccc3c(c2)OCCO3)c1O | -18.5% |
| O=C(COc1ccccc1)Nc1ccc(S(=O)(=O)Nc2ccccn2)cc1 | -14.4% |
| O=C(NC(=S)Nc1ccccc1)c1csnn1 | 81.6% (active) |
| Cc1ccc(N=C2NC(=O)/C(=C/c3cccs3)S2)cc1C | -6.4% |
| CC(C)=CC(=O)OCC(=O)Nc1ccc(SC(F)F)cc1 | -15.7% |
| Cc1cccc(C)c1NC(=O)Cn1cnc2c(=O)n(C)c(=O)n(C)c21 | -15.2% |
| Cc1ccc(S(=O)(=O)NC(=S)NC2CCCCC2)cc1 | -11.5% |
| NC(=O)CC1NC(=O)c2ccccc21 (centres undefined) | -13.3% |
| CCOc1ccc(NC(=O)CS(=O)CC(=O)NC2CCCc3ccccc32)cc1 (centres undefined) | -13.6% |
| Oc1c(Cl)cc(Cl)cc1C=Nc1ccc(Br)cc1 | 38.8% (active) |
| O=C(Nc1ccc(N2CCOCC2)cc1)c1ccc(S(=O)(=O)N2CCCCC2)cc1 | -20.8% |
| CCOC(=O)C1CCCN(C(=S)NC(=O)/C=C/c2ccc(F)cc2)C1 (centres undefined) | -20.7% |
| CCOC(=O)C(=CNc1ccc(N2CCOCC2)cc1)C(=O)OCC | 0.3% (active) |
| O=[N+]([O-])c1ccc(CSc2nnc(SCc3ccc(Cl)cc3)s2)cc1 | -10.9% |
| COc1ccc(C(=O)NC(=S)N(C)C2CCCCC2)cc1 | -3.2% |
| COc1ccc(C(C(=O)NC(C)(C)C)N(C(=O)CCC(=O)Nc2cc(C)on2)c2cccc(F)c2)cc1 (centres undefined) | -14.9% |
